From PubChem
BRCA1 expr up = BRCA1 expression activation; 380,000 tested, 1.1% active; MCF7-BRCA1-FFLuc reporter, luminescence, 48 h; response scale: scaled: vehicle 0%, 10 µM genistein 100%; Potency, µM (highest dose often 46.1 µM), without a hit: at the top dose activation, hits mostly activators; note: potency is the fitted concentration of half-maximal effect; nearly all actives have a fitted effect of over 80% in size
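Luminescence from a BRCA1-driven firefly luciferase in MCF7 cells was read after 48 h compound exposure at 37 C. Data normalized against DMSO and a 10microM genistein activation control, then curve-fitted across the titration.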
ELG1 repair inh = inhibitors of ELG1-dependent DNA repair in HEK293T cells | HEK293T ELG1-luciferase reporter, luminescence, 16 h; DNA damage induced by 5-fluorouridine | Potency, µM (titrated, usually from 46.1 µM), inactives show at the highest dose activity change, negative = inhibition, actives largely listed as inhibitors | 330,000 tested, 2.3% active | AID 504467; note: potency is the fitted concentration of half-maximal effect; % is set by controls: 0 for no effect and ±100 for the full control effect; nearly all actives have a fitted effect of over 55% in size
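5-Fluorouridine DNA damage + compound/DMSO, 2,000 cells/well, 16 h, 37 °C/5% CO2. ONE-Glo, 30 min RT, luminescence. Readout = decrease in reporter signal.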
Giardia kill = kills Giardia lamblia; Giardia lamblia trophozoite viability; activity change, % at 7.66 µM, hits read low; 340,000 tested, 0.15% active; AID 540267; in the data active = activity change below about -80%; inconclusive = between about -30% and that limit;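 note: parasites exposed to compound for two days anaerobically before the ATP read; % is set by controls: 0 for no effect and ±100 for the full control effect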
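Trophozoite viability was measured as ATP-dependent luminescence, read 15-30 min after reagent addition. Before that, parasites at 100 cells/well were exposed to compounds for 48 h, anaerobically, at 37 deg C.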
VP16 counter = Gal4-VP16 reporter inhibition counter-screen. Drosophila S2 Gal4-VP16 UAS-luciferase, luminescence, 20 h. Potency, µM (doses to about 53.6 µM), for inactives: at the highest dose activity, negative = inhibition, usual class: inhibitors. 310,000 tested, 3.5% active;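 note: Gal4-VP16 expression switched on by copper sulfate through the metallothionein promoter; potency is the fitted concentration of half-maximal effect; % is set by controls: 0 for no effect and ±100 for the full control effect; nearly all actives have a fitted effect of over 50% in size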
RORgamma inh = inhibitors of mouse ROR gamma transcriptional activity; P51450; Drosophila S2 Gal4-RORgamma UAS-luciferase reporter, 20 h; Potency, µM (series often up to 53.6 µM), for the others: at the highest dose activity change, negative = inhibition, most hits filed as inhibitors; 310,000 tested, 5.4% active; AID 2551; note: potency is the fitted concentration of half-maximal effect; % is set by controls: 0 for no effect and ±100 for the full control effect; nearly all actives have a fitted effect of over 60% in size
Target sequence (P51450 whole entry, looked up, the tested form may be a part): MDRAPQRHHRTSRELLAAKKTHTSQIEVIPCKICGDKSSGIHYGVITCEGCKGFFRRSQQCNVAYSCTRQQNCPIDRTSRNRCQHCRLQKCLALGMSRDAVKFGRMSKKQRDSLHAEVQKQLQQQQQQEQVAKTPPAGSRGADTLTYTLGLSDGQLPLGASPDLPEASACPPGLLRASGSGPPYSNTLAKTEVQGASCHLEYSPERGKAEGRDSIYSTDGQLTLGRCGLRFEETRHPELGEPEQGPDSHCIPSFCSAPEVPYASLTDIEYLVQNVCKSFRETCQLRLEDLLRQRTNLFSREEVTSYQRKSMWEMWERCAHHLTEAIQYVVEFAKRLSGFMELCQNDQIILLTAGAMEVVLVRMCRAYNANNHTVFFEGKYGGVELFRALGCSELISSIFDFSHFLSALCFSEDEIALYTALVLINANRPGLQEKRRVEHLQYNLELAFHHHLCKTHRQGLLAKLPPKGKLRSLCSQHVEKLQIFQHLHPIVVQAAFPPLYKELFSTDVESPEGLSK
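Stably transfected Drosophila Schneider cells are the test system, with ROR gamma fused to Gal4 and luciferase under UAS control; luminescence is read after 20 hr of 700 uM copper sulfate induction at ambient temperature.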
p53 reactivation = re-activators of mutant p53. H1299 p53-A138V BP100-luciferase reporter, luminescence, 24 h. Potency, µM (doses to about 92.2 µM), inactives show at the top dose activity change, positive = activation, hits mostly activators. 320,000 tested, 0.063% active. AID 504706; note: potency is the fitted concentration of half-maximal effect; % of control where 0% means no effect; nearly all actives have a fitted effect of over 45% in size
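H1299 (p53-null), stable ts p53-A138V + BP100-Luc; 1000 cells/well, Opti-MEM/10% FBS; cpd 4 pt, 1:5; 24 h, 37 deg C, 5% CO2; detection reagent 10 min RT; luminescence.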
Numbers without * were called inactive; u = inconclusive; x = not tested or not shown; ! = not active in a repeat; [ ] = dose if it differs, or a comment. Compounds with a hit are over-represented: about 7.6% of the library has one in this group of screens. Unless noted, calls come from the whole dose curve; as a rule, active = well fitted curve in the direction sought with a large enough effect; inconclusive = small, poorly fitted or top-dose-only effect, or another doubt; inactive = no such curve, though single readings can be large; an effect the other way counts as inactive or inconclusive.

SMILES | BRCA1 expr up | ELG1 repair inh | Giardia kill | VP16 counter | RORgamma inh | p53 reactivation
N#C/C(=C\c1ccccn1)c1nc2ccccc2s1 | -27% | u | 11 | u | u | u
CC1=C(C)CS(=O)N(S(=O)(=O)c2ccc(Cl)cc2)C1 (stereo not given) | -60% | 25% | -3 | 6.3µM* | u | -13%
O=C(Nc1ccc(F)cc1)Nc1cc(OCC(F)(F)F)cc(OCC(F)(F)F)c1 | -66% | 0% | -12 | 6.3µM* | u | -1%
CCOC(=O)c1c(NC(=S)Nc2cc([N+](=O)[O-])ccc2OC)sc2c1CCCCC2 | x | 6% | x | 4µM* | 5.6µM* | -3%
Nc1nc2ccccc2n1C(=O)c1cccs1 | u | u | -25 | 2.8µM* | 0.89µM* | 16%
Cc1cc(-c2nc3ncccc3o2)ccc1NC(=S)NC(=O)c1ccco1 | -6% | -3% | -15 | 5%[10 µM] | -21% | 4%
Oc1ccc(C(=S)N2CCN(Cc3ccccc3)CC2)cc1 | -1% | -2% | 5 | 4% | -2% | 1%
COCCN(C(=O)CSc1nnc(-c2cccc(Cl)c2)n1N)c1c(N)n(CC(C)C)c(=O)[nH]c1=O | -5% | x | x | x | x | x
Cc1cc(CSc2ccccc2)ccc1NC(=O)c1ccc(CN2CCOCC2)cc1 | -34% | 2% | -4 | u | u | -2%
CCNC(=S)NNC(=O)c1csc(CC)c1 | 50% | 0% | -11 | -23% | 4.5µM* | 20%
O=C(NNc1nc2cc3c(cc2s1)OCO3)c1cccc(F)c1 | 0% | u | 9 | u | 4.5µM* | u
O=C(CCc1c[nH]c2ccccc12)OCC(=O)c1ccccc1 | -5% | x | x | x | x | x
COc1cccc(C(=O)Nc2nnc(C(C)C)s2)c1 | 11% | u | 4 | u | 8.9µM* | u
COc1ccc(C(=O)NN=C(Cc2ccccc2)Cc2ccccc2)cc1OC | -24% | -21% | -13 | u | 11µM* | -11%
COc1cc(/C=C/C(=O)N2CCC=CC2=O)cc(OC)c1OC | -51% | u | 11 | 7.9µM* | 3.5µM* | -18%
CCn1ccnc1CN1CCc2c([nH]c3ccccc23)C1CC(C)C (stereo not given) | -26% | 23µM* | 11 | 7.9µM* | 3.2µM* | -1%
Cc1ccc(S(=O)(=O)N2C[C@@H]3[C@H]4CC[C@H](C4)[C@@H]3[C@@H](C)[C@@H]2c2cccn2Cc2ccccc2)cc1 | 1% | -10% | 12 | x | x | 15%
CCCc1cc(NCC2CCCO2)n2c(nc3ccccc32)c1C#N (stereo not given) | -17% | 23µM* | -12 | 8% | -7% | -2%
Cc1ccc(-c2nc(CN3CCCCC3CCN3CCCC3=O)c(C)o2)o1 (stereo not given) | -8% | 14% | 5 | -3% | -17% | 0%
COc1cc(-c2nn3c(-c4ccccc4)nnc3s2)cc(OC)c1OC | -31% | u | 12 | -2% | -3% | 1%
CCOC(=O)c1c(NC(=S)NC(=O)c2cnn(CC)c2)sc2c1CCC(C)C2 (stereo not given) | -27% | 1% | 10 | -6% | 11µM* | 10%
CCCn1nnc(NC(=S)NC(=O)Cc2ccccc2)n1 | 0% | 18% | -6 | 1% | 0.25µM* | 3%
O=C(CCCN1C(=O)/C(=C/c2ccccc2Cl)SC1=S)NNC(=O)c1ccncc1 | 0% | u | 18 | 10µM* | u | -6%
CC1CCN(c2nc3ccc(C(=O)NCc4ccc(Cl)cc4)cc3s2)CC1 | 25% | x | x | x | x | x
CCOC(=O)c1ccc(N=NN(C)C)cc1 | 13µM* | u | 13 | -5% | 35% | 19%
SMILES | BRCA1 expr up | ELG1 repair inh | Giardia kill | VP16 counter | RORgamma inh | p53 reactivation
COc1cc(OC)cc(C(=O)N2CCN(Cc3ccc4c(c3)OCO4)CC2)c1 | 0% | -2% | 47 | -9% | -9% | x
CCNC(=S)Nc1ccc(N2CCCCC2)cc1 | u | 0% | 5 | -68% | 13µM* | 29%
CCCN1C(=O)/C(=C/c2c(N3CCNC(=O)C3CC(=O)OCC)nc3c(C)cccn3c2=O)SC1=S (stereo not given) | -8% | 5.8µM* | -9 | -5% | -3% | -6%
CSc1ccc(S(=O)(=O)Nc2ccc3c(c2)NC(=O)CC3)cc1 | -32% | 8.2µM* | 28 | u | -6% | -6%
O=C(NNc1ccccc1F)c1ccccc1 | 5% | 15µM* | 8 | 3% | 19% | -3%
COc1ccc(-n2c(SCC(=O)N3CCCCC3)nnc2-c2cccnc2)cc1 | 20% | 15% | -5 | 20% | 2% | 3%
Cc1ccc2c(c1)N(CCC(=O)NC1CC1)C(=O)C(C)O2 (stereo not given) | -4% | 10% | -2 | 5% | 15% | -3%
Cn1c(=O)c2[nH]c(CCNC(=O)c3ccccc3)nc2n(C)c1=O | -28% | x | 2 | x | x | x
O=C(OCn1ncc(Br)c(Br)c1=O)c1c(F)cccc1F | x | 9.2µM* | x | 4.5µM* | 3.5µM* | -17%
CCOc1ccc(OCC)c(NC(=O)CSc2nc3ccccc3c(=O)n2C)c1 | -69% | u | 0 | 20µM* | -15% | -3%
O=C(Nc1nc2ccccc2[nH]1)c1cccc(F)c1 | -6% | u | -25 | 7.1µM* | 5.6µM* | 23%
COc1ccc(NS(=O)(=O)c2ccc(C)c(NC(=O)NC3CCCCC3)c2)cc1 | -47% | -18% | -4 | -21% | u | 14%
Cc1ccccc1C(=O)N1CCC(C(=O)Nc2ccc(S(=O)(=O)N3CCOCC3)cc2)CC1 | 4% | -9% | 3 | x | x | -2%
O=C(Nc1ccccc1)Nc1ccccc1-n1ccnc1 | -13% | 9% | 6 | -9%[10 µM] | -7% | -3%
Oc1c(C(Nc2ccccn2)c2ccccc2F)ccc2cccnc12 (stereo not given) | -47% | x | -13 | x | x | x
Cn1c(N)c(C(C[N+](=O)[O-])c2ccccc2Cl)c(=O)n(C)c1=O (stereo not given) | -2% | x | 7 | x | x | x
O=C(CCSc1ccccc1)Nc1nnc(-c2cccs2)o1 | -2% | -2% | 12 | 10µM* | 4.5µM* | 0%
CCN(C[C@H]1N[C@@](C)(C(=O)OC)[C@H]2C(=O)N(Cc3ccccc3)C(=O)[C@@H]12)C(=O)COC | 4% | u | -20 | x | x | 5%
O=C(NCc1ccccc1Cl)c1cccc(OC2CCN(C(=O)C3CC3)CC2)c1 | -29% | 0% | 11 | -17% | 10% | 12%
O=C(CN1C(=O)S/C(=C\c2ccc(Cl)cc2)C1=O)NC1C=CS(=O)(=O)C1 (stereo not given) | -6% | 0% | -28 | -10% | -23% | 7%
O=C(COc1ccccc1)Nc1nccs1 | u | u | -1 | u | 13µM* | u
O=C(Nc1ccccn1)c1nc(-c2ccccc2)n(-c2ccccc2)n1 | -15% | u | 9 | -11% | u | -7%
CNC(=O)c1ccc(-c2sc3nc(N4CCOCC4)c4c(c3c2N)CCCC4)o1 | -52% | u | 6 | 3% | -11% | -16%
